Compound activity as filed in PubChem.
An excerpt weighted towards active compounds, which were near 21% of everything screened.
SARS PLpro yeast: blocks SARS-CoV papain-like protease in a yeast assay; S. cerevisiae expressing SARS-CoV PLpro, growth rescue; Potency, µM (top dose mostly 32.9 µM), actives largely listed as activators; 330,000 tested, 0.19% active; AID 485353; further: nearly all actives have a fitted effect of over 55% in size
Pf growth 48h: P. falciparum growth inhibition at 48 hours (one generation). P. falciparum luciferase growth in erythrocytes, 48 h. Potency, µM (top dose mostly 28.7 µM), hits mostly inhibitors. 310,000 tested, 5.9% active; active means well fitted inhibition curve with a large enough effect; inconclusive means small, poorly fitted or top-dose-only effect, or another doubt; inactive means no such curve, though single readings can be large or run the other way
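Cell-based growth assay: transgenic P. falciparum expressing firefly luciferase, cultured in red cells within RPMI 1640 containing 0.5% w/v Albumax, 24 mM bicarbonate and gentamycin. A drop in luciferase activity indicates inhibition.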
NS1 inh: influenza NS1 inhibition. Potency, µM (titrated, usually from 46.1 µM). 270,000 tested, 0.4% active. AID 2326; further: actives are rising curves; nearly all actives have a fitted effect of over 50% in size
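S. cerevisiae expressing influenza A NS1, grown in glucose, washed, then diluted 1:100 into pH 6.0 -URA galactose medium with 23 nl compound. Growth recovery read as OD600; NS1-free strain serves as control.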
Cycloheximide cs: counter-screen for Shiga toxin inhibitors: cycloheximide protein synthesis inhibition; cell reporter, cycloheximide protein synthesis inhibition counterscreen; max response, %; 300,000 tested, 12% active; AID 2314; in the data active means max response mostly above about 13%, no sharp cut-off; inactive means mostly below about 14%; further: read at 38.3 µM for the half of the compounds with a filed dose
Shiga inhibitor: blocks Shiga toxin action in Vero cells. Vero cells, Shiga toxin protein synthesis inhibition reporter. inhibition, % at 38.7 µM. 290,000 tested, 9.2% active. AID 2315; in the data active means inhibition mostly above about 28%, no sharp cut-off; inactive means mostly below about 43%
Pf growth 96h: P. falciparum growth inhibition at 96 hour, primary screen for plastid delayed-death inhibitors | P. falciparum luciferase reporter growth, 96 h | Potency, µM (top dose mostly 28.7 µM), usual class: inhibitors | 320,000 tested, 6.9% active | AID 504834; active means well fitted inhibition curve with a large enough effect; inconclusive means small, poorly fitted or top-dose-only effect, or another doubt; inactive means no such curve, though single readings can be large or run the other way
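Readout is luminescence from an integrated firefly luciferase in P. falciparum. Red cells, 2% hematocrit and 0.05% parasitemia final, were cultured with compound through two parasite generations (96 hours) at 37 C, 5% CO2.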
A number is an active result; n = inactive; u = inconclusive; x = no result given; + = active, no number; [ ] = dose if it differs, or a comment. Unless noted, the call rests on the fitted dose curve.

SMILES | SARS PLpro yeast | Pf growth 48h | NS1 inh | Cycloheximide cs | Shiga inhibitor | Pf growth 96h
NC(=O)c1ccc(NCc2ccco2)c([N+](=O)[O-])c1 | n | u | n | 17 | n | n
Cc1cccc(NC(=O)CSc2nnc(CNC(=O)c3ccc(S(=O)(=O)N(C)C)cc3)n2-c2cccc(C)c2)c1 | n | u | n | n | n | 7.4µM
CC1SCC(NC(=O)c2cccc(Cl)c2)CS1 (stereo not drawn) | n | n | n | n | n | n
CN1CCN(C(=O)C(N)Cc2ccccc2)CC1 (stereo not drawn) | n | n | x | n | n | n
CCc1ccc(OCC(=O)Nc2ncc3c(n2)CC(C)(C)CC3=O)cc1 | n | n | n | n | n | 3.3µM
O=C(CSc1nc2ccccc2o1)NC(=O)NCc1ccccc1 | n | n | n | n | n | n
O=C(NCCc1ccccc1)c1cccc(Br)n1 | x | x | x | 78 | + | x
O=C(O)c1ccc(Cl)c(S(=O)(=O)NCC2CCCO2)c1 (stereo not drawn) | n | x | n | n | n | u
CC(/C=C/C=C/c1ccccc1)=N/NC(=O)CNc1ccc(C)cc1 | n | n | n | 35.3 | n | u
Cc1ccc(N2CC(NC(=O)C(=O)c3c(C)[nH]c4ccccc34)CC2=O)cc1C (stereo not drawn) | n | u | x | x | x | u
CCN1C(=S)N[C@@H](c2cccs2)C(C(=O)OC)=C1C | n | u | n | n | n | n
Cc1cccc(N=C2NC(=O)c3cc([N+](=O)[O-])ccc32)c1 | n | n | x | n | n | u
Cc1cc(C)c2cc(CN(CCN(C)C)C(=O)Nc3ccccc3Cl)c(=O)[nH]c2c1 | n | u | n | n | n | u
CN(C)CCNc1c2c(c(C#N)c3nc4ccccc4n13)CCCC2 | n | u | n | n | n | u
Cn1ncc(Cl)c1C(=O)Nc1ccc(CN2CCCCC2)cc1 | n | n | n | n | n | n
NS(=O)(=O)c1ccc(CNC(=O)CNC(=O)c2ccc(F)cc2)cc1 | n | n | n | 14.9 | 67.8 | n
O=C(Nc1ccc2nsnc2c1)N1CCCCCC1 | n | x | n | 43 | n | n
NCC(=O)NCC(=O)OCc1ccccc1 | n | n | x | n | n | n
O=C(CSc1nc2ccccc2[nH]1)N1c2ccccc2Sc2ccccc21 | n | u | n | n | n | n
COCCNC(=O)C1CC(=O)N(c2ccc(OC)cc2)C1c1ccc(OC)cc1 (stereo not drawn) | n | n | x | n | n | n
O=C(COC(=O)c1ccc([N+](=O)[O-])o1)Nc1cccc(S(=O)(=O)N2CCOCC2)c1 | n | n | n | n | n | u
NC(=O)c1cc([N+](=O)[O-])ccc1NCC1CCCCC1 | n | n | x | x | x | u
COc1ccc(CCNC(=O)C2CCCN(S(=O)(=O)c3ccccc3)C2)cc1 (stereo not drawn) | n | u | n | n | n | n
COC(=O)CCC(=O)OC1(C)C(=O)C=C2C=C(C3CC3)N(Cc3ccc4c(c3)OCO4)C=C2C1=O (stereo not drawn) | n | u | n | n | n | 13µM
CCOc1ccc(CNC(=O)C2Cc3cc(S(=O)(=O)N4CCCCC4)ccc3N2C(C)=O)cc1 (stereo not drawn) | n | n | n | n | n | 10µM
SMILES | SARS PLpro yeast | Pf growth 48h | NS1 inh | Cycloheximide cs | Shiga inhibitor | Pf growth 96h
N/C(=N\OC(=O)c1ccc(Br)cc1)c1ccccc1 | n | n | n | 66 | 144 | n
O=C(Nc1c(Cl)cc(Cl)cc1C(=O)NCCN1CCOCC1)c1ccc(Cl)cc1Cl | n | n | n | n | n | u
O=C(Nc1nn[nH]n1)c1nc(-c2ccccc2)cc(=O)[nH]1 | x | x | n | x | x | x
COc1ccc(N2CCN(C3CCCN(Cc4cccc(OC)c4)C3)CC2)cc1 (stereo not drawn) | n | n | n | n | n | u
CCOc1ccc(-c2nnn(CC(=O)c3ccc4c(c3)OCCO4)n2)cc1 | n | n | n | n | n | u
CCOc1ccc(NC(=O)COC(=O)C2(C)CC2(Cl)Cl)c([N+](=O)[O-])c1 (stereo not drawn) | n | u | n | 18.4 | 45.1 | u
CCOC(=O)CC1(NC(=O)C2CCC(=O)N(CCc3ccccc3)C2)CCCCC1 (stereo not drawn) | n | n | n | 19.6 | 30.3 | u
COc1ccc(-c2[nH]ncc2-c2ccc(Cl)cc2)c(O)c1 | x | 11.7µM | n | n | n | 4.15µM
c1ccc(-c2cc(-c3nc(-c4ccccn4)no3)c3ccccc3n2)cc1 | x | x | n | x | x | x
CC(C)CNC(=O)c1cccc(Cn2cc(Cl)cn2)c1 | n | n | n | n | n | 10µM
CC1CCCCN1C(=O)CSc1nnc(-c2ccccc2F)o1 (stereo not drawn) | n | n | n | 35.0 | 94.2 | n
COc1ccc(C(=O)C(CCCCC(CN(C)C)C(=O)c2ccc(OC)cc2)CN(C)C)cc1 (stereo not drawn) | n | 10µM | n | n | n | 9.3µM
O=C(CN(c1ccccc1F)S(=O)(=O)c1ccccc1)N1CCCCCC1 | n | u | n | n | n | n
COc1ccc(N2CCN(C(=O)COC(=O)CCOc3ccccc3C)CC2)cc1 | n | n | x | x | x | n
O=C(CCc1c[nH]c2ccccc12)N1CCCCCCC1 | n | n | n | n | n | n
COc1ccc(-c2cc(C(F)(F)F)n3nc(C(=O)NCc4ccco4)cc3n2)cc1OC | n | x | n | n | n | n
Cc1ccc(CNC(=O)c2cc(S(=O)(=O)N3CCCCC3)ccc2N2CCOCC2)cc1 | n | 8.28µM | x | x | x | u
COc1ccccc1NC(=O)C(C)Sc1nnc2ccccn12 (stereo not drawn) | n | n | x | x | x | n
COc1cc2c(C#N)c(N3CCc4ccccc4C3)nc(N)c2c(N)n1 | n | 8.3µM | n | n | n | u
CC(C)[C@@]1(c2ccccc2)ON(c2ccccc2C(F)(F)F)C1=O | n | 1.7µM | x | x | x | u
COc1ccc(S(=O)(=O)NCC(=O)N(CC2CCCO2)C(C(=O)NC2CCCC2)C(C)C)cc1 (stereo not drawn) | n | n | n | n | n | n
Oc1ccc(-c2nccc(-c3ccccn3)n2)cc1 | n | n | n | 81 | 88 | n
COc1cc(O)c(C(CCN2CCCC2)c2ccc3c(c2)OCO3)c(OC)c1 (stereo not drawn) | n | 2.9µM | n | n | n | 2.9µM
O=C(COc1ccc(Cl)cc1Cl)N(C1CCCCC1)C1CCS(=O)(=O)C1 (stereo not drawn) | n | u | x | x | x | 10µM
CCCCn1c(N)c(N(Cc2ccccc2OC)C(=O)c2c(CC)noc2C)c(=O)[nH]c1=O | n | n | n | n | n | n
SMILES | SARS PLpro yeast | Pf growth 48h | NS1 inh | Cycloheximide cs | Shiga inhibitor | Pf growth 96h
CCN(C(=O)CSc1nnc(CNc2cccc(OC)c2)n1C1CCCCC1)C1CCS(=O)(=O)C1 (stereo not drawn) | n | u | u | n | n | 4.15µM
COCCNC(=O)/C(C#N)=C/C=C/c1ccccc1[N+](=O)[O-] | n | n | x | 17.3 | n | u
C=CCN1N=C(/C=C/c2ccc(OC)cc2)CCC1=O | n | n | n | 54 | 115 | n
CCOc1ccc(C(=O)N/N=C/c2ccc(SC)cc2)cc1 | n | n | n | n | n | u
Cc1cccc(CN2C(=O)N/C(=C/c3ccc(C)s3)C2=O)c1 | n | x | n | 23 | n | 3.3µM
CNc1cccc2c1C(=O)c1ccccc1C2=O | n | n | n | 16 | n | 2.9µM
C[n+]1c(/C=C/c2ccc(O)cc2)ccc2ccccc21 | n | u | n | 50 | 64 | 2.3µM
COc1ccccc1C(=O)NCCC(=O)Nc1ccc(S(=O)(=O)N2CCCC(C)C2)cc1 (stereo not drawn) | n | 15µM | x | x | x | u
C[C@H]([C@H](C)N1CC(=O)NC(=O)C1)N1CC(=O)NC(=O)C1 | x | x | x | n | n | x
O=C(N/N=C/c1ccccc1O)c1ccc2c(c1)OCO2 | n | n | n | 49.7 | 95.8 | n
